The test addresses T1, ERF (Homo sapiens, UniProt P50548 1-548).
T1 sequence: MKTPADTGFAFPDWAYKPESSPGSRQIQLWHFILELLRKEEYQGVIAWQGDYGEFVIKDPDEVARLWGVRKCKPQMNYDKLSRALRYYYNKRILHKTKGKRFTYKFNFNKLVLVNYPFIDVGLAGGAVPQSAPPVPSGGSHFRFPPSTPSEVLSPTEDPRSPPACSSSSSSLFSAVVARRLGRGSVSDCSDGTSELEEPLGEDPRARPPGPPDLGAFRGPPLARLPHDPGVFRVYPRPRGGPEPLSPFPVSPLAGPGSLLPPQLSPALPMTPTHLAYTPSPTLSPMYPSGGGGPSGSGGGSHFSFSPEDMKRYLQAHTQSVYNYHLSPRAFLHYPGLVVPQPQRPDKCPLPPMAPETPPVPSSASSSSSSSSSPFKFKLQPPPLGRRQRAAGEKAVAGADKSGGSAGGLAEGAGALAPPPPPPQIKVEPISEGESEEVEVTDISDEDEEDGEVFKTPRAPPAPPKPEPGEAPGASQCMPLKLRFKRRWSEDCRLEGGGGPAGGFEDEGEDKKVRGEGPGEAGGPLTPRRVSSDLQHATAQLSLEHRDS
Put plainly: DAPPL (digital affinity profiling via proximity ligation, sequencing); 10 mM Tris-HCl pH 7.5, 50 mM NaCl, 1 mM DTT, 4% glycerol, room temperature, 30 min; GST-TFs on glutathione beads, 16-mer random dsDNA library, 0.1% formaldehyde crosslink after washing; high values mean tight binding. The settings on record: protein: recombinant; tags: N-terminal GST; dsDNA, one strand shown. An outline of the steps: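 Pools were built from human transcription factors expressed in yeast as GST fusions, captured on glutathione beads and DNA-barcoded, along with a tag-only sample. Incubation with 200 nmole of a 16-mer random double-stranded DNA library lasted 30 min at room temperature in Tris/NaCl/DTT/glycerol buffer, and was followed by washing, 0.1% formaldehyde crosslinking, proximity ligation, PCR amplification and Illumina NextSeq500 sequencing. Binding signal is the quotient of each hexamer's read frequency for a factor and its frequency for the tag-only sample.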
Consider TACCAT, for which the binding signal was 1.22 fold enrichment (6-mer frequency, TF over GST control). With GTTCCT the figure was 1.49 fold enrichment (6-mer frequency, TF over GST control); with CCGCCT, 1.35 fold enrichment (6-mer frequency, TF over GST control). With AAATTG the figure was 1.3 fold enrichment (6-mer frequency, TF over GST control). With AAAAAG the figure was 1.22 fold enrichment (6-mer frequency, TF over GST control); with TATTTT, 1.19 fold enrichment (6-mer frequency, TF over GST control); with CTTCGT, 1.4 fold enrichment (6-mer frequency, TF over GST control). As for GTTATT, the binding signal is 1.12 fold enrichment (6-mer frequency, TF over GST control). Turning to CCTGCT, the binding signal is 1.53 fold enrichment (6-mer frequency, TF over GST control). With CTAGCA the figure was 1.21 fold enrichment (6-mer frequency, TF over GST control). With ATGACC the figure was 1.42 fold enrichment (6-mer frequency, TF over GST control); with CTTCCG, 6.13 fold enrichment (6-mer frequency, TF over GST control). As for AATGAC, the binding signal is 1.35 fold enrichment (6-mer frequency, TF over GST control). With ACCGAT the figure was 1.05 fold enrichment (6-mer frequency, TF over GST control); with ATACGA, 1.17 fold enrichment (6-mer frequency, TF over GST control).

Consider TCTCGA, for which the binding signal is 1.35 fold enrichment (6-mer frequency, TF over GST control). With TGACCG the figure was 1.41 fold enrichment (6-mer frequency, TF over GST control); with TCTGCA, 1.29 fold enrichment (6-mer frequency, TF over GST control). As for TACGAC, the binding signal was 1.18 fold enrichment (6-mer frequency, TF over GST control). With TAAGTA the figure was 1.24 fold enrichment (6-mer frequency, TF over GST control); with GTTCTC, 1.22 fold enrichment (6-mer frequency, TF over GST control); with TTTTAA, 1.37 fold enrichment (6-mer frequency, TF over GST control). For the sequence ATGCTT, the binding signal is 1.27 fold enrichment (6-mer frequency, TF over GST control). With ATCCTG the figure was 1.28 fold enrichment (6-mer frequency, TF over GST control); with ACACTT, 1.51 fold enrichment (6-mer frequency, TF over GST control).

With ATTCTC, the binding signal was 1.22 fold enrichment (6-mer frequency, TF over GST control). With TCTTTG the figure was 1.2 fold enrichment (6-mer frequency, TF over GST control); with CAATTC, 1.26 fold enrichment (6-mer frequency, TF over GST control); with TAATTT, 1.43 fold enrichment (6-mer frequency, TF over GST control). With ACTGAT the figure was 1.26 fold enrichment (6-mer frequency, TF over GST control); with TTTTTG, 1.35 fold enrichment (6-mer frequency, TF over GST control). With TTTTCG the figure was 1.25 fold enrichment (6-mer frequency, TF over GST control); with TCGACT, 1.34 fold enrichment (6-mer frequency, TF over GST control); with TTATGT, 1.29 fold enrichment (6-mer frequency, TF over GST control). Consider TTATCT, for which the binding signal is 1.23 fold enrichment (6-mer frequency, TF over GST control). Consider CCGTTC, for which the binding signal was 1.61 fold enrichment (6-mer frequency, TF over GST control). Turning to AAACTA, the binding signal is 1.29 fold enrichment (6-mer frequency, TF over GST control). With TACATG the figure was 1.34 fold enrichment (6-mer frequency, TF over GST control); with GTTGCT, 1.27 fold enrichment (6-mer frequency, TF over GST control).

The record behind these values is publication PMC7862700, “An all-to-all approach to the identification of sequence-specific readers for epigenetic DNA modifications on cytosine”.
